Screens: PubChem BioAssay, National Center for Advancing Translational Sciences (NCATS)
In the library only some 19% were active in any assay of this set; here they are far more common.
HT1080 IDH1KD tx: toxicity to HT-1080 IDH1 knockdown cells (counter line); 360,000 compounds, 2% hits; HT-1080 IDH1 knockdown viability, ATP luminescence, 48 h; Potency, µM (highest dose often 46.1 µM), most hits filed as cytotoxic
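Cytotoxicity counter-line: IDH1KD HT-1080, 48 h, CellTiter-Glo. Curves classed by r2, magnitude and activity.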
DT40 TDP1 CPT: DT40-hTDP1 cell growth loss with CPT; chicken DT40 Tdp1-/-;hTDP1 cells + 20 nM CPT, ATP luminescence, 48 h; Potency, µM (doses to about 46.2 µM), most hits filed as inhibitors; 420,000 compounds, 12% hits; note: nearly all actives have a fitted effect of over 55% in size
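Chicken DT40 Tdp1-/- cells stably complemented with human TDP1 were seeded at 400 cells/well in medium containing 20 nM camptothecin, exposed to pin-transferred compounds, and grown at 37 °C for at least 48 hr. Viability was read as ATP luminescence.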
IL-1B inflam inh: blocks inflammasome-driven IL-1 beta release; THP-1 LPS/ATP IL-1B secretion, AlphaLISA, 16 h; stronger effect = lower value; activity change, % at 57.5 µM; 360,000 compounds, 4.7% hits; in the data active = activity change below about -50%; inconclusive = mostly about -30% to -49%
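Secreted IL-1B measured by AlphaLISA bead assay after 16 h compound exposure of THP-1 cells; compounds (final up to 57.5 uM) added 1 h before LPS (250 ng/mL) and ATP (1.25 mM) stimulation; lower signal means less secretion.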
TDP1 cell noCPT: qHTS for Inhibitors of human tyrosyl-DNA phosphodiesterase 1 (TDP1): qHTS in cells in absence of CPT; DT40 Tdp1-/- hTDP1 cells, no CPT, ATP luminescence, 48 h; Potency, µM (doses to about 46.2 µM), most hits filed as inhibitors; 420,000 compounds, 15% hits; AID 686978, 2013; note: nearly all actives have a fitted effect of over 55% in size
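Luminescent ATP content (CellTiter-Glo) served as the growth readout. Knockout chicken DT40 cells expressing human TDP1 were exposed to compounds without camptothecin for a minimum 48 hr at 37 °C.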
HT1080-NT tox: kills 2HG-producing HT-1080-NT fibrosarcoma cells; HT-1080-NT fibrosarcoma viability, CellTiter-Glo ATP luminescence, 48 h; Potency, µM (top dose mostly 46.1 µM), usual class: cytotoxic; 360,000 compounds, 1.6% hits; AID 686970;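 note: NT is the 2HG producing partner of a matched IDH1 knockdown line; nearly all actives have a fitted effect of over 55% in size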
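Fibrosarcoma NT cells, 750 per well in 5% FBS RPMI, were exposed to compound for 48 hours. Viability: CellTiter-Glo luminescence.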
Of the large screens only hits and unclear results are named; the others gave an inactive call; ! = not confirmed by another sample. Unless noted, calls come from the whole dose curve; as a rule, active = well fitted curve in the direction sought with a large enough effect; inconclusive = small, poorly fitted or top-dose-only effect, or another doubt; inactive = no such curve, though single readings can be large; an effect the other way counts as inactive or inconclusive.

COC(=O)C1=C(c2cc3ccccc3o2)C[C@@H]2CC[C@H]1N2C(=O)NC(C)C	DT40 TDP1 CPT 23µM, TDP1 cell noCPT 16µM
CCN(CC)P(=O)(c1nccn1C)N(CC)CC	none
O=C(O)[C@H]1[C@H]2CN[C@H](C(=O)O)[C@H]21	none (no result: HT1080 IDH1KD tx, IL-1B inflam inh, HT1080-NT tox)
Cc1ccc(O)c(C(=O)c2cc(C(=O)NCCC(C)C)c(=O)n(CCC(C)C)c2)c1	DT40 TDP1 CPT 23µM, IL-1B inflam inh -56, TDP1 cell noCPT 18µM
COc1ccccc1CCNC1CCCCCC1	DT40 TDP1 CPT inconclusive
C[N+]1([O-])[C@@H]2CC[C@H]1CC(OC(=O)C(CO)c1ccccc1)C2 (stereo partly drawn)	none (no result: HT1080 IDH1KD tx, IL-1B inflam inh, HT1080-NT tox)
Oc1ccccc1-c1ccccc1	none (no result: HT1080 IDH1KD tx, IL-1B inflam inh, HT1080-NT tox)
Cc1nnc2n1-c1sc(CCC(=O)N3CCOCC3)cc1C(c1ccccc1Cl)=NC2	none (no result: HT1080 IDH1KD tx, IL-1B inflam inh, HT1080-NT tox)
Cc1cccc(NC(=O)c2ncn3c2C(=O)NC[C@H]3C)c1	TDP1 cell noCPT inconclusive
COc1ccc(C(=O)C2CN(C)CC2c2ccc(Cl)cc2)cc1 (stereo not drawn)	DT40 TDP1 CPT 18µM, IL-1B inflam inh inconclusive, TDP1 cell noCPT inconclusive
C[N+]1([O-])CCC[C@@H]1c1cccnc1 (stereo partly drawn)	none (no result: HT1080 IDH1KD tx, IL-1B inflam inh, HT1080-NT tox)
NC1(C(=O)O)CCCc2ccc(N(CCCl)CCCl)cc21 (stereo not drawn)	DT40 TDP1 CPT 1.6µM, TDP1 cell noCPT 2.3µM
CC(Cc1ccccc1)NCc1ccccc1O (stereo not drawn)	none
COC(=O)C1=C(c2cc3ccccc3o2)C[C@@H]2CC[C@H]1N2C(=O)NCc1ccc(C(F)(F)F)cc1	HT1080 IDH1KD tx inconclusive, DT40 TDP1 CPT inconclusive, IL-1B inflam inh inconclusive, HT1080-NT tox 21µM (no result: TDP1 cell noCPT)
CCCc1nnc(NC(=O)CCC(=O)N2CCN(Cc3ccc(OC)c(F)c3)CC2)s1	DT40 TDP1 CPT inconclusive, TDP1 cell noCPT inconclusive
COC(=O)C1=C(c2ccc(F)cc2F)C[C@@H]2CC[C@H]1N2C(=O)NCc1ccc2c(c1)OCO2	DT40 TDP1 CPT inconclusive, TDP1 cell noCPT inconclusive
COc1cc2[nH]c(=O)n(Cc3ccc(C(=O)N4CCN(c5ccc(Cl)cc5)CC4)cc3)c(=O)c2cc1OC	DT40 TDP1 CPT 3.3µM, TDP1 cell noCPT 2.9µM (no result: HT1080 IDH1KD tx, IL-1B inflam inh, HT1080-NT tox)
COC(=O)C1=C(c2ccc(F)cc2F)C[C@@H]2CC[C@H]1N2C(=O)NCc1ccc(C(F)(F)F)cc1	DT40 TDP1 CPT inconclusive, IL-1B inflam inh inconclusive, TDP1 cell noCPT 21µM
C[C@@]12CC[C@@H](c3cc4c(cc3C1)OCO4)N2c1ccccc1	DT40 TDP1 CPT inconclusive, TDP1 cell noCPT inconclusive
COC(=O)C1=C(c2cc3ccccc3o2)C[C@@H]2CC[C@H]1N2C(=O)NCCCOC(C)C	DT40 TDP1 CPT inconclusive, TDP1 cell noCPT 12µM
c1ccc(OCc2ccc(CCCN3CCOCC3)cc2)cc1	DT40 TDP1 CPT inconclusive, TDP1 cell noCPT 21µM
CCOP(=O)(OCC)C(O)c1ccc(N(C)C)cc1 (stereo not drawn)	none
Cc1cccc(OP(=O)(NCc2ccccc2)Oc2cccc(C)c2)c1	DT40 TDP1 CPT inconclusive, TDP1 cell noCPT 26µM
CC(=O)N1N=C2C3CCN(CC3)C2C1c1ccc(C)cc1 (stereo not drawn)	none
N#CC[N+]1(CCCNP2(=O)C=C(c3ccccc3)OC(c3ccccc3)=C2)CCOCC1	none
COc1ccccc1S(=O)(=O)N(C)C[C@@H]1Oc2cc(C#CCC(C)C)ccc2S(=O)(=O)N([C@H](C)CO)C[C@@H]1C	DT40 TDP1 CPT inconclusive, IL-1B inflam inh inconclusive, TDP1 cell noCPT inconclusive
O=C1NC(=O)C2(CCCc3ccc(N(CCCl)CCCl)cc32)N1 (stereo not drawn)	HT1080 IDH1KD tx inconclusive, DT40 TDP1 CPT 0.41µM, TDP1 cell noCPT 0.18µM, HT1080-NT tox inconclusive
NC(=O)OCCCc1ccccc1	DT40 TDP1 CPT 5.3µM!, TDP1 cell noCPT 21µM!
CN(C)C1=NP(N(C)C)(N(C)C)=NC(c2ccccc2)=N1	none
CC12CC[C@H]3[C@@H](CCC4(O)C[C@H](O)CCC34/C=N/NC(=O)Cc3ccccc3)C1(O)CCC2C1=CC(=O)OC1 (stereo partly drawn)	HT1080 IDH1KD tx inconclusive, HT1080-NT tox inconclusive
Cc1cccc(OP(N)(=O)Oc2cccc(C)c2)c1	TDP1 cell noCPT inconclusive
CCC1(c2ccccc2)C(=O)NC(=S)NC1=O	none
O=C(O)Cn1cc(/C=C2\C(=O)NC(=O)N(c3ccc(Cl)cc3)C2=O)c2ccccc21	none
c1cc2c(cc1N1CCOCC1)CNCc1cnnn1-2	none
Brc1ccc(Oc2cc(Br)c(Br)cc2Br)c(Br)c1	TDP1 cell noCPT inconclusive, HT1080-NT tox inconclusive
O=C(Nc1ccc(Cl)c(C(F)(F)F)c1)C1CCCN(S(=O)(=O)c2cccc3cccnc23)C1 (stereo not drawn)	DT40 TDP1 CPT 7.3µM, TDP1 cell noCPT 6.5µM (no result: HT1080 IDH1KD tx, IL-1B inflam inh, HT1080-NT tox)
O=C(c1cc2cc(F)ccc2[nH]1)N1CCC2(CC1)OCCO2	DT40 TDP1 CPT inconclusive, TDP1 cell noCPT inconclusive
COc1cccc(C(=O)C2CN(C)CC2c2ccc(Cl)cc2)c1 (stereo not drawn)	DT40 TDP1 CPT inconclusive, IL-1B inflam inh -59, TDP1 cell noCPT inconclusive
CCN(CC)C(=O)Cn1cc(/C=C2\C(=O)NC(=O)N(c3ccccc3F)C2=O)c2ccccc21	HT1080 IDH1KD tx inconclusive, DT40 TDP1 CPT inconclusive, IL-1B inflam inh -94, TDP1 cell noCPT inconclusive, HT1080-NT tox inconclusive
CS(=O)(=O)c1ccc(C2=C(CNC(=O)c3cccnc3)[C@H]3CC[C@@H](C2)N3Cc2ccccc2)cc1	none
CC(C)(C)c1o[nH]c(=O)c1C[C@H](N)C(=O)O	none (no result: HT1080 IDH1KD tx, IL-1B inflam inh, HT1080-NT tox)
C#C[C@]1(O)CC[C@H]2[C@@H]3CCC4=Cc5nc6nc7ccccc7n6cc5C[C@]4(C)[C@H]3CC[C@@]21C	DT40 TDP1 CPT inconclusive, TDP1 cell noCPT 12µM
CC1(C)C(C(=O)N2CCN(c3ccc(Cl)cc3)CC2)C1(C)C	DT40 TDP1 CPT inconclusive, TDP1 cell noCPT 18µM
CC(C)CN1CCC2(CC1)CCN(S(C)(=O)=O)CC2	DT40 TDP1 CPT inconclusive (no result: HT1080 IDH1KD tx, IL-1B inflam inh, HT1080-NT tox)
CN1CC(C(=O)c2ccc([N+](=O)[O-])cc2)C(c2ccc(Cl)cc2)C1 (stereo not drawn)	DT40 TDP1 CPT inconclusive, TDP1 cell noCPT inconclusive (no result: IL-1B inflam inh)
COc1ccc(-n2c(O)c(C(C)=NCCN3CCNCC3)c(=O)[nH]c2=O)cc1	none
Cc1ccc(-n2c(=S)[nH]c3ccc(C)cc3c2=O)cc1	DT40 TDP1 CPT inconclusive
CN1c2ccc([N+](=O)[O-])cc2CC2(C(=O)NC(=O)N(c3ccc(Br)cc3)C2=O)C1c1ccccc1 (stereo not drawn)	DT40 TDP1 CPT 18µM, TDP1 cell noCPT 18µM
